# Abeta yeast res = compounds reversing amyloid beta toxicity in yeast; Potency, µM (top dose mostly 46.1 µM), most hits filed as activators; yeast expressing A-beta42, growth rescue, OD600, 48 h; response scale: 0% DMSO, 100% iron-clioquinol control; hit rate 0.063% among 410,000; also: nearly all actives have a fitted effect of over 55% in size
#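 Yeast growth medium received pinned compounds, then yeast cells expressing toxic A-beta were added; plates incubated at 30 C for 48 hr. Growth read as absorbance at 600 nm, normalized to DMSO and equimolar FeCl3 plus clioquinol controls.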
# aSyn rescue = inhibitors of alpha-synuclein toxicity in yeast. Yeast expressing alpha-synuclein, growth rescue, BacTiter-Glo, 24 h. Potency, µM (doses to about 46.1 µM), without a hit: at the highest dose growth rescue (activation), usual class: activators. hit rate 0.14% among 370,000. AID 652106; also: % of control where 0% means no effect; nearly all actives have a fitted effect of over 65% in size
#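 Readout is rescue of growth in alpha-synuclein-expressing yeast, so inhibitors of toxicity appear as activators. Growth after 24 hr at 30 deg C in galactose medium is quantified by luminescence.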
# TDP43 rescue = rescues yeast growth from TDP-43 toxicity | Potency, µM (doses to about 46.1 µM), for the others: top-dose growth rescue (activation), usual class: activators | hit rate 1.8% among 410,000 | TDP-43 expressing yeast growth rescue, BacTiter-Glo, 24 h; also: % of control where 0% means no effect; nearly all actives have a fitted effect of over 50% in size
#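 Yeast cells expressing TDP-43 under galactose induction are exposed to compounds for 24 hr at 30 deg C. BacTiter-Glo luminescence measures growth, so protective compounds score as activators.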
# FUS suppressor = FUS proteinopathy suppression in yeast; S. cerevisiae FUS-expressing, growth rescue, OD600, 24 h; AID 1347120; hit rate 0.24% among 390,000; Potency, µM (highest dose often 76.6 µM), actives largely listed as activators;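 also: plate controls were DMSO vehicle for no effect and reference control for full effect; nearly all actives have a fitted effect of over 55% in size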
#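 Quantitative HTS measuring growth restoration of FUS-toxic yeast. Galactose-induced cells (OD 0.005) were exposed 24hr at 30C to compounds at several concentrations, then absorbance at 600 nm was recorded.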
# An asterisk follows results filed as active; i = inactive; ? = inconclusive; / = not tested or not shown; [ ] = another dose, or the depositor's remark. Hits are enriched below; roughly 2.1% of the tested compounds scored in any of these assays. Calls follow the shape of the dose curve; as a rule, active = well fitted curve in the direction sought with a large enough effect; inconclusive = small, poorly fitted or top-dose-only effect, or another doubt; inactive = no such curve, though single readings can be large; an effect the other way counts as inactive or inconclusive. Potency is read from the fitted curve at half-maximal effect.
SMILES,Abeta yeast res,aSyn rescue,TDP43 rescue,FUS suppressor
S=C(NCc1ccc(Cl)cc1)Nc1ccccc1,13µM*,9%,?,i
S=C(NCCCCc1ccccc1)NCc1ccccc1,16µM*,0%,15%,i
O=C(O)c1ccc(/C=C/C(=O)c2ccc3c(c2)OCCCO3)cc1,i,6%,2%,i
COc1ccc(-c2csc(C(O)c3ccc(F)cc3)n2)cc1 (configuration not stated),i,?,22µM*,i
Cc1ccccc1NC(=S)NCc1ccc(F)cc1,?,18%,16%,i
S=C1NC(c2ccccc2)=NCN1c1ccccc1,i,0%,13µM*,i
CC(C)NC(=O)C1Cc2c(-c3ccccc3Oc3ccccc3)ccnc2O1 (configuration not stated),i,12%,2%,i
O=c1cnn([C@@H]2O[C@H](CO)[C@@H](O)[C@H]2O)c(=O)[nH]1,?,5.6µM*,13%,i
O=C(NCc1ccccc1)c1ccc2c(c1)N(Cc1ccc(F)cc1)CCS2,i,/,-9%,i
CCOC(=O)c1c(C)oc2c1C(=O)c1ccccc1C2=O,i,-4%,3.2µM*,i
COc1ccc([C@H]2CC(=O)C=C(c3ccc(NC(C)=O)cc3)C2)cc1OC,i,2%,9%,i
CCOc1ccc(OCC)c(NC(=O)CSc2nnnn2CC)c1,i,-4%,13%,i
CCOc1ccccc1C(=O)NCc1nc2cccnc2n1Cc1ccc(C)cc1,i,/,16µM*,i
Cc1cccc(C(=O)O/N=C(\N)c2ccc(Cl)cc2)c1,i,-24%,10µM*,i
COc1ccccc1N1CCN(c2ncnc3c2nc2n3CCCC2)CC1,i,/,35µM*,i
Cc1nc(CS(=O)(=O)c2ccc(Cl)cc2)cc(Sc2ccc(Cl)cc2)n1,i,4%,28µM*,i
COc1ccc(/C=C2\SC(=O)N(CCCC(=O)Nc3cc(Cl)ccc3C(=O)O)C2=O)cc1,i,-61%,0%,/
N#Cc1c(Cl)cccc1N1CCSCC1,i,10%,?,i
CSc1ccc(CN2CCC2(C)C(=O)Nc2cnc3ccccc3c2)cc1 (configuration not stated),i,0%,-6%,i
O=C(O)c1nn(CCOc2ccc(Br)cc2)c(=O)c2ccccc12,i,4%,13µM*,i
COc1ccccc1C(=O)NCC(=O)OCC(=O)Nc1ccc2[nH]c(=O)[nH]c2c1,i,7%,11%,i
COc1ccc(C(=O)NCCS(=O)(=O)N2CCCCCC2)cc1,i,-2%,0%,i
CC(=O)N1CCN=C1SCc1ccccc1Cl,i,-3%,25%,i
CCc1nonc1NC(=O)c1oc2ccc(F)cc2c1C,i,-4%,?,i
O=[N+]([O-])c1nn(-c2ccccc2)n(O)c1=NC1CCN(Cc2ccccc2)CC1,i,-4%,4%,i
SMILES,Abeta yeast res,aSyn rescue,TDP43 rescue,FUS suppressor
CCOc1ccc2c(c1)-c1c(ssc1=S)C(C)(C)N2,i,1%,22µM*,i
O=C1CC(=C2c3ccccc3-c3ccccc32)C(=O)N1CCN1CCN(c2ccccc2)CC1,i,-1%,-29%,40µM*
COc1ccc(NC(=O)CN2C(=O)c3cccnc3Sc3ccccc32)cc1OC,i,/,-1%,i
O=[N+]([O-])c1cccc(N/N=C/c2cccc(O)c2O)c1,i,16%,13µM*,i
O=[N+]([O-])/C=C/c1cn(Cc2ccc(Cl)cc2)c2ccccc12,i,1%,4%,i
CSc1ncc2c(n1)-c1cc(C)ccc1SC2,i,0%,?,i
CC1CCN(C(c2ccc(N(C)C)cc2)c2nnnn2Cc2ccc(F)cc2)CC1 (configuration not stated),i,0%,-1%,i
O=C(CCl)Nc1cn(-c2ccccc2)nc1-c1ccc(F)cc1,i,4%,8.9µM*,i
COCOCCn1cc(CN2CCS(=O)(=O)N(Cc3ccc(-c4ccc(F)cc4)cc3)C(C(C)C)C2=O)nn1 (configuration not stated),i,9%,5%,?
Cc1cc(C)cc(NC(=S)NCCc2ccc(S(N)(=O)=O)cc2)c1,i,2%,2%,i
COC(=O)[C@]12C[C@H](CC(=O)NCCc3ccccc3OC)C(=O)N(Cc3cccc4ccccc34)C1=C[C@H](COCc1ccccc1)O[C@@H]2C,/,/,/,16µM*
COc1ccc(Br)cc1C(=O)Nc1ccccc1N1CCN(C(=O)c2ccccc2)CC1,i,29%,3%,?
O=C(Nc1ccc2oc(-c3ccccc3)nc2c1)c1cccnc1,i,-7%,-20%,i
Oc1ccc(Br)cc1/C=N/NC(=S)NCCc1ccccc1,?,16%,14%,i
O=C(Nc1ccc(F)cc1F)N1CCCC(c2nc(-c3ccc(F)cc3)no2)C1 (configuration not stated),i,0%,13µM*,?
CCc1nc(N2CCN(C(=O)CCCl)CC2)c2c3c(sc2n1)CCCC3,i,10%,20µM*,i
CCN1Cc2ccccc2-c2ccccc2S1(=O)=O,i,11%,44%,i
COc1cc(C)ccc1S(=O)(=O)NC(=O)C1(C)CCN1C(=O)C1(c2ccc(Cl)cc2)CCC1 (configuration not stated),i,-1%,28µM*,i
CCCNC(=O)OCc1cccnc1Sc1ccc(C)cc1,i,8%,20µM*,i
c1ccc(OCCNc2ccn3nc(-c4ccco4)cc3n2)cc1,i,-9%,16µM*,i
COc1cccc(-c2nnc3sc(-c4ccccn4)nn23)c1,i,3%,-5%,i
COC(=O)C1=NN(C(=O)c2ccc(C)cc2)C(O)(c2ccc(Cl)cc2)C1 (configuration not stated),i,11µM*,?,?
Cc1ccccc1/C=C1\Oc2ccccc2C1=O,i,-3%,?,i
CN(Cc1nc(-c2ccc(Cl)cc2)no1)S(=O)(=O)c1ccccc1,i,/,35µM*,i
Cc1ccc(OCC(=O)Nc2cc(Cl)ccc2-n2cncn2)c(C)c1,i,6%,13µM*,i
CC(C)(C)OC(=O)NCCCC[C@H](NC(=O)c1nc[nH]c1C(=O)N[C@@H](CCCCNC(=O)OC(C)(C)C)C(=O)OC(C)(C)C)C(=O)OC(C)(C)C,i,3%,20%,?
CC1CCC(Nc2ncnc3onc(-c4ccc(Cl)cc4)c23)CC1 (configuration not stated),i,-1%,20µM*,i
Cc1cc(=O)oc2cc(OCC(O)CN3CCc4ccccc4C3)ccc12 (configuration not stated),i,-1%,-21%,i
CCC1CCCCN1CCCNC(=O)c1ccc2c(c1)c(C)c(C)n2CC (configuration not stated),i,0%,-1%,i

# Screening results as filed in PubChem.
